# Test results reported in PubChem BioAssay (EPA / NIEHS).
# Where “and” joins values, the source holds several entries; their conditions need not be identical. Equal values may be shown once. Results filed as inconclusive are left out. The source holds several records for some structures; these can differ, active in one and inactive in another. Calls of active or inactive are those of the source. The calls were made as follows: active = hit-call score of the fitted dose curve at least 0.9, where 1 is the maximum; inconclusive = response in the unintended direction; inactive = score below 0.9.
# How the values were obtained:
# [1] = molecular target: mouse Cholecystokinin, CCK2 Receptor (CCKB), Cckbr (gene 12426) (UniProt P56481); test: NVS_GPCR_mCKKBCentral: NovaScreen (NVS) G Protein-Coupled Receptor Assay for mouse Cholecystokinin, CCK2 Receptor (CCKB) (AID 2283293)
# Chain of mouse Cholecystokinin, CCK2 Receptor (CCKB), Cckbr (gene 12426) (P56481 whole entry, looked up): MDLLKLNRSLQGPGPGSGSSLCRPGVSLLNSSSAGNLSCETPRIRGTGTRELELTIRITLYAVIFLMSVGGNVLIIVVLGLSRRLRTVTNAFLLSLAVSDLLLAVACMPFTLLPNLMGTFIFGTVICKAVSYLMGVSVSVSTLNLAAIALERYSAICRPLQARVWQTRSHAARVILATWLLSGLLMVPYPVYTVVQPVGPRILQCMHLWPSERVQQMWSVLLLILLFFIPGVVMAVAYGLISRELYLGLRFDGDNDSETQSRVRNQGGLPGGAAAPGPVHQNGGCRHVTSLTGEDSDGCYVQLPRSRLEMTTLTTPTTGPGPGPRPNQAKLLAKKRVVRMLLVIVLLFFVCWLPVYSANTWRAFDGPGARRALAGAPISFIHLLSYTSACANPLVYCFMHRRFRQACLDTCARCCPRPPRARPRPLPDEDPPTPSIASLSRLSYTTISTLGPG
# How it was run: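 Radioligand displacement binding on mouse forebrain membranes, 2 h exposure, filter-based scintillation counting. Primary screen in duplicate at 25 uM; actives (e.g. ≥30% inhibition) retested in concentration-response up to 50 uM; loss of binding signal relative to DMSO.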
# [2] = molecular target: human Opioid Receptor Mu (Opiate Mu), OPRM1 (gene 4988) (UniProt P35372); test: NVS_GPCR_hOpiate_mu: NovaScreen (NVS) G Protein-Coupled Receptor Assay for human Opioid Receptor Mu (Opiate Mu) (AID 2283290);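 also: hits lower bound tracer signal versus DMSO meaning displacement of the ligand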
# Chain of human Opioid Receptor Mu (Opiate Mu), OPRM1 (gene 4988) (P35372 whole entry, looked up): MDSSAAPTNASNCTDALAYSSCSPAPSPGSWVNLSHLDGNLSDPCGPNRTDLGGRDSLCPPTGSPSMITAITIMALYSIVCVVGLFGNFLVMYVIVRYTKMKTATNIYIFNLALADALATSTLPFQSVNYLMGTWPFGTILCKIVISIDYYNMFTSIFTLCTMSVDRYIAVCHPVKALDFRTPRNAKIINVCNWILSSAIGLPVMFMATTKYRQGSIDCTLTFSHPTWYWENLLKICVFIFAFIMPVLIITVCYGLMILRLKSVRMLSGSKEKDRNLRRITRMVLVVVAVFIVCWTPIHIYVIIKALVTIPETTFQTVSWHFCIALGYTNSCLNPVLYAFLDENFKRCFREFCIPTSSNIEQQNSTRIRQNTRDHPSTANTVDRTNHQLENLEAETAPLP
# How it was run: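 Cell-free radioligand binding to membranes from CHO cells expressing the receptor; bound tracer measured by filter-based scintillation counting 2.5 hours after dosing. Loss of signal versus DMSO baseline reflects displacement; primary screen at 25 uM in duplicate, actives followed up in concentration series.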
# [3] = molecular target: rat Serotonin, 5-Hydroxytryptamine Receptor (5HT), Non-Selective Binding, Htr1a (gene 24473) (UniProt P19327); test: NVS_GPCR_r5HT_NonSelective: NovaScreen (NVS) G Protein-Coupled Receptor Assay for rat Serotonin, 5-Hydroxytryptamine Receptor (5HT), Non-Selective Binding (AID 2283295)
# How it was run: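 Radioligand displacement on rat cortical membranes, 1 h incubation, filter-based scintillation counting. Primary duplicates at 25 uM, actives retested in concentration series; loss of signal fitted against DMSO as baseline.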
# [4] = molecular target: Metabotropic glutamate receptor 1 (Rattus norvegicus) (UniProt P23385); test: NVS_GPCR_rmMGluR1: NovaScreen (NVS) G Protein-Coupled Receptor Assay for rat Glutamate Metabotropic Receptor 1 (MGluR1) (AID 2283305)
# Chain of Metabotropic glutamate receptor 1 (Rattus norvegicus) (P23385 whole entry, looked up): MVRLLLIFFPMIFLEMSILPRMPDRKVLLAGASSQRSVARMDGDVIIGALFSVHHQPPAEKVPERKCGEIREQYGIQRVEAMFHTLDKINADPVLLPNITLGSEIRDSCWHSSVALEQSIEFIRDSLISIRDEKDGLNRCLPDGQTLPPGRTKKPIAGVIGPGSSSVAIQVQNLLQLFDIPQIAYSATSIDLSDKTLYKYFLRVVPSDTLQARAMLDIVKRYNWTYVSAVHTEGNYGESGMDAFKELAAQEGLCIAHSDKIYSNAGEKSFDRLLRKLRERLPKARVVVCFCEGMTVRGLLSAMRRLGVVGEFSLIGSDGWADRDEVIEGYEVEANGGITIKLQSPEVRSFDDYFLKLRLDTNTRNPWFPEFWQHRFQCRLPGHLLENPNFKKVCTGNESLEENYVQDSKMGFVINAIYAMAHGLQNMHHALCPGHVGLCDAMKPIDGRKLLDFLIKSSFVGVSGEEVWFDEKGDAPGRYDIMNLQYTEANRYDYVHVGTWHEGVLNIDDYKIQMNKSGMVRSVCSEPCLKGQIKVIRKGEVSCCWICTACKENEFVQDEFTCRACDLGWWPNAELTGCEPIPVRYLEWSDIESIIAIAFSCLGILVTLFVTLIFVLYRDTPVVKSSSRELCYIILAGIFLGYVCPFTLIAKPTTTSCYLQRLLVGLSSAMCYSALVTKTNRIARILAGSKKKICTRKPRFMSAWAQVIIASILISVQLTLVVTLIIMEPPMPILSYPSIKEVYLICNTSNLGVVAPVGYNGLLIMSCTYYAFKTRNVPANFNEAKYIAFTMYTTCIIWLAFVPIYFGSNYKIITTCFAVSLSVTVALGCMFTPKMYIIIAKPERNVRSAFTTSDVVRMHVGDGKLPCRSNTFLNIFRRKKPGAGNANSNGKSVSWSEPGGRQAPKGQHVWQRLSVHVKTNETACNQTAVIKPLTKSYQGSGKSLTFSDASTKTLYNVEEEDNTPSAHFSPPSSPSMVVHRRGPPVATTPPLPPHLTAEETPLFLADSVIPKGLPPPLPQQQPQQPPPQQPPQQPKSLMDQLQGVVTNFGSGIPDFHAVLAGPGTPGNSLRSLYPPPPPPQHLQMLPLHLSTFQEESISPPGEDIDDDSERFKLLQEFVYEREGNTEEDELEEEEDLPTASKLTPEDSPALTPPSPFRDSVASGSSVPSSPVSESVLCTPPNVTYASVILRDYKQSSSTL
# How it was run: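 Rat cerebellum membrane preparation, radioligand displacement binding read by filter-based scintillation counting 1 hour after dosing. Initial duplicate single-point screen at 25 uM, then concentration-response up to 50 uM; loss of signal versus DMSO baseline scored.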
# [5] = molecular target: rat Somatostatin Receptor (SST), Sstr1 (gene 25033) (UniProt P28646); test: NVS_GPCR_rSST: NovaScreen (NVS) G Protein-Coupled Receptor Assay for rat Somatostatin Receptor (SST) (AID 2283314)
# Chain of rat Somatostatin Receptor (SST), Sstr1 (gene 25033) (P28646 whole entry, looked up): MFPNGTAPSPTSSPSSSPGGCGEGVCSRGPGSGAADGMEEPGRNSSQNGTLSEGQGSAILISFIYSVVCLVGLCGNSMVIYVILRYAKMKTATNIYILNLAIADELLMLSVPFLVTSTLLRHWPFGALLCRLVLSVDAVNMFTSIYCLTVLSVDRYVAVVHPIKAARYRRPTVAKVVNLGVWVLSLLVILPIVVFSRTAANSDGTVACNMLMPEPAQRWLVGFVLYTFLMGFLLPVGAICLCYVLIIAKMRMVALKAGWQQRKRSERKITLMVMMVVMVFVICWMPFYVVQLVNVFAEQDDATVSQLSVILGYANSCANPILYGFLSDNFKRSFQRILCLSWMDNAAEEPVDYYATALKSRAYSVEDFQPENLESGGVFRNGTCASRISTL
# How it was run: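 Rat forebrain membranes; radioligand displacement read by filter-based scintillation counting 1 h after dosing. Primary screen in duplicate at 25 uM. Actives (e.g., 30% inhibition) were rerun as concentration-response to 50 uM max and fitted against DMSO.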
# [6] = molecular target: guinea pig Serotonin, 5-Hydroxytryptamine Receptor 4 (5HT4), HTR4 (gene 100135548) (UniProt O70528); test: NVS_GPCR_g5HT4: NovaScreen (NVS) G Protein-Coupled Receptor Assay for guinea pig Serotonin, 5-Hydroxytryptamine Receptor 4 (5HT4) (AID 2283294)
# Chain of guinea pig Serotonin, 5-Hydroxytryptamine Receptor 4 (5HT4), HTR4 (gene 100135548) (O70528 whole entry, looked up): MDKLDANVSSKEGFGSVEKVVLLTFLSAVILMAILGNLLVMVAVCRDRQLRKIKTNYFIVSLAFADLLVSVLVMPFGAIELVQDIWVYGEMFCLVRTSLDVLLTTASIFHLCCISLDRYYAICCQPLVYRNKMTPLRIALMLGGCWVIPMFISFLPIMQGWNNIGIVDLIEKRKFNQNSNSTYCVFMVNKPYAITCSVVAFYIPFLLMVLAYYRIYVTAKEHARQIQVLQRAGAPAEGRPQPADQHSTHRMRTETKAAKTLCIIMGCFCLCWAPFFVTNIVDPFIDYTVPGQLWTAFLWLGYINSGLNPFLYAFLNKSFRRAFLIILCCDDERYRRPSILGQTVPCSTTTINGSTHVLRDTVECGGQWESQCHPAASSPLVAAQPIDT
# How it was run: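 Guinea pig striatal membranes; radioligand competitive displacement, filtration and scintillation counting after 1 h. Primary screen in duplicate at 25 uM; actives then tested in concentration series; loss of binding signal fitted relative to DMSO.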
# [7] = molecular target: rat Neurotensin Receptor (NTS), Ntsr1 (gene 366274) (UniProt P20789); test: NVS_GPCR_rNTS: NovaScreen (NVS) G Protein-Coupled Receptor Assay for rat Neurotensin Receptor (NTS) (AID 2283308)
# How it was run: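 Rat forebrain membranes; radioligand binding with competitive displacement, read by filter-based scintillation counting 1 h after dosing. Primary screen in duplicate at 25 uM; actives (e.g., 30% inhibition) rerun in concentration-response up to 50 uM, loss-of-signal versus DMSO.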
# [8] = molecular target: rat Adrenergic Receptor, Beta (Adrb), Non-selective Binding, Adrb1 (gene 24925) (UniProt P18090); test: NVS_GPCR_rAdrb_NonSelective: NovaScreen (NVS) G Protein-Coupled Receptor Assay for rat Adrenergic Receptor, Beta (Adrb), Non-selective Binding (AID 2283298)
# Chain of rat Adrenergic Receptor, Beta (Adrb), Non-selective Binding, Adrb1 (gene 24925) (P18090 whole entry, looked up): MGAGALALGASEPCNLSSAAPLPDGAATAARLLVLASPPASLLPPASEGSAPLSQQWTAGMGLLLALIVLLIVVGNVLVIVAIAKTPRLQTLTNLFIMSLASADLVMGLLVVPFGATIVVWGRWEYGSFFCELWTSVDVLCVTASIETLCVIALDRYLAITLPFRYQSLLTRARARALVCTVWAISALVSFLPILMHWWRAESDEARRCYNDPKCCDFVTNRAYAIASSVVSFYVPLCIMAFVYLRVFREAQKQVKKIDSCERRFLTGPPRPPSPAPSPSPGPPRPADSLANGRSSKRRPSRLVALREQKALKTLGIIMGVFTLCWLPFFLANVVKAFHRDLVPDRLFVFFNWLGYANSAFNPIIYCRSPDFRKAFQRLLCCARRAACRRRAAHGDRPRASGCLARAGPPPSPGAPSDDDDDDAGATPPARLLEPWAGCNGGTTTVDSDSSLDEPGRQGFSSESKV
# How it was run: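 Non-selective beta-adrenergic radioligand binding in rat cortical membranes, 1 h incubation, filter-based scintillation read-out. Primary screen 25 uM in duplicate; hits retested in concentration-response up to 50 uM, DMSO baseline.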
# [9] = molecular target: rat Gamma-Aminobutyric Acid Type B Receptor (GABBR), Gabbr1 (gene 81657) (UniProt Q9Z0U4); test: NVS_GPCR_rGABBR: NovaScreen (NVS) G Protein-Coupled Receptor Assay for rat Gamma-Aminobutyric Acid Type B Receptor (GABBR) (AID 2283301)
# How it was run: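 Radioligand displacement on rat cortical membranes, 1 h, filter-based scintillation counting. Primary screen at 25 uM in duplicate; compounds passing threshold re-tested in concentration-response up to 50 uM; loss of binding fitted against DMSO.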
# [10] = molecular target: rat Neurokinin-1 Receptor (NK1), Tacr1 (gene 24807) (UniProt P14600); test: NVS_GPCR_rNK1: NovaScreen (NVS) G Protein-Coupled Receptor Assay for rat Neurokinin-1 Receptor (NK1) (AID 2283309)
# Chain of rat Neurokinin-1 Receptor (NK1), Tacr1 (gene 24807) (P14600 whole entry, looked up): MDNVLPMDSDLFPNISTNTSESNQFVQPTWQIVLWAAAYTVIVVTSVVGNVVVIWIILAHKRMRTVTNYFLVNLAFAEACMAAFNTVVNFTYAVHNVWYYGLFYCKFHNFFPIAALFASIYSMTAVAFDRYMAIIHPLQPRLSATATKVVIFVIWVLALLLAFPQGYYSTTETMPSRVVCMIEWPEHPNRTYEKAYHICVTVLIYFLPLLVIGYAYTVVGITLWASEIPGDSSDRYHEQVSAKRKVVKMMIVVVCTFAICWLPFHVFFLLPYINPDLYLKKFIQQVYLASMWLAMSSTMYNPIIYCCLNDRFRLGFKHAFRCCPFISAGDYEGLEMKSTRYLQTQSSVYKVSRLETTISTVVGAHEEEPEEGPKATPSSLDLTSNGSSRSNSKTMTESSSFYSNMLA
# How it was run: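 Rat submaxillary gland membranes; radioligand displacement read by filter-based scintillation counting after 1 h. Primary screen in duplicate at 25 uM; actives retested in concentration series; loss of binding fitted versus DMSO.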
# [11] = molecular target: human Neonicotinoid receptor (NNR), CHRNA2 (gene 1135) (UniProt Q15822); test: NVS_LGIC_hNNR_NBungSens: NovaScreen (NVS) Ligand-Gated Ion Channel Assay for human Neonicotinoid receptor (NNR) (AID 2283313)
# How it was run: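 Radioligand displacement on human neuroblastoma membranes, 2 h, filter-based scintillation counting. Primary screen in duplicate at 25 uM; chemicals passing threshold (e.g. 30% inhibition) run singleton concentration-response to 50 uM; loss of binding fitted versus DMSO.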
# [12] = molecular target: rat Adrenergic, Alpha 1A Receptor (Adra1A), Adra1a (gene 29412) (UniProt P43140); test: NVS_GPCR_rAdra1A: NovaScreen (NVS) G Protein-Coupled Receptor Assay for rat Adrenergic, Alpha 1A Receptor (Adra1A) (AID 2283296)
# How it was run: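 Rat cortical membranes pretreated with chlorethyl clonidine; competitive radioligand displacement, 1 h. Filter-based scintillation counting. Primary screen in duplicate at 25 uM, actives followed in concentration series.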
# [13] = molecular target: rat Corticotropin Releasing Factor Receptor (CRF), Crhr1 (gene 58959) (UniProt P35353); test: NVS_GPCR_rCRF: NovaScreen (NVS) G Protein-Coupled Receptor Assay for rat Corticotropin Releasing Factor Receptor (CRF) (AID 2283300)
# Chain of rat Corticotropin Releasing Factor Receptor (CRF), Crhr1 (gene 58959) (P35353 whole entry, looked up): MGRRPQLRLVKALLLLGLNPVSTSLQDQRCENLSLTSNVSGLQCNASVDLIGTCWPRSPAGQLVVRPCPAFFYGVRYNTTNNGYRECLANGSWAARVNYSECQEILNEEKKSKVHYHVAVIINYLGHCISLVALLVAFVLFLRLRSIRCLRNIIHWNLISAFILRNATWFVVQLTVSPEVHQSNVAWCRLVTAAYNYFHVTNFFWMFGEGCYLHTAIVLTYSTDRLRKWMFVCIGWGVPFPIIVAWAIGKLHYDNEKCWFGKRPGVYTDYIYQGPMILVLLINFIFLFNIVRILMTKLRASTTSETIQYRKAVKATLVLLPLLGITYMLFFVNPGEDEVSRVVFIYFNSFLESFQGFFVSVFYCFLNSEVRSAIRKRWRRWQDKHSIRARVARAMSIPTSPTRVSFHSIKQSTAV
# How it was run: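 Rat cortical membranes used as receptor source in a radioligand competitive displacement binding assay; scintillation read 2 h after dosing. Primary screen run in duplicate at 25 uM; loss of signal versus DMSO baseline indicates binding.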
# [14] = molecular target: rat Histamine Receptor (H3), Hrh3 (gene 85268) (UniProt Q9QYN8); test: NVS_GPCR_rH3: NovaScreen (NVS) G Protein-Coupled Receptor Assay for rat Histamine Receptor (H3) (AID 2283303)
# How it was run: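 Rat forebrain membranes incubated 1 h with compound; radioligand displacement measured by filter-based scintillation counting. Single-concentration duplicates at 25 µM, then concentration-response up to 50 µM, relative to DMSO.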
# Adra2b (gene 24174) = Adra2b (gene 24174) (UniProt P19328); test: NVS_GPCR_rmAdra2B: NovaScreen (NVS) G Protein-Coupled Receptor Assay for hybird cells Adrenergic, Alpha 2B Receptor (Adra2B) (AID 2283306)
# How it was run: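 Radioligand filter-binding assay on membrane proteins from neuroglioma/blastoma hybrid cells (rodent), 1 h after dosing; scintillation counting, loss of signal vs DMSO. Primary screen in duplicate at 25 uM, actives then run in concentration series.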
# [15] = molecular target: rat Opioid Receptor, Non-selective Sodium (Na+) Binding, Oprm1 (gene 25601) (UniProt P33535); test: NVS_GPCR_rOpiate_NonSelectiveNa: NovaScreen (NVS) G Protein-Coupled Receptor Assay for rat Opioid Receptor, Non-selective Sodium (Na+) Binding (AID 2283311)
# Chain of rat Opioid Receptor, Non-selective Sodium (Na+) Binding, Oprm1 (gene 25601) (P33535 whole entry, looked up): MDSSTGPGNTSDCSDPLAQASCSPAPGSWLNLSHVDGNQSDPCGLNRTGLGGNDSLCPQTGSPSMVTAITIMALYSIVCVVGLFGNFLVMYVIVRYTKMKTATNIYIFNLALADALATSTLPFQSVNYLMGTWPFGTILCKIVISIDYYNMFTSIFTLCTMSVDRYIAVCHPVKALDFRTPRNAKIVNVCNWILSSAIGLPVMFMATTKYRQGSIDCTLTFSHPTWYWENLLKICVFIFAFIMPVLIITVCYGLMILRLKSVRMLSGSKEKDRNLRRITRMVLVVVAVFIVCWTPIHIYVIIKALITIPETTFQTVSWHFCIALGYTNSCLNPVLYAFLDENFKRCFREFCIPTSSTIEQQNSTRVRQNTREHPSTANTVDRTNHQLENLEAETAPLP
# How it was run: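 Rat forebrain membranes, radioligand displacement with filter scintillation counting, 1.5 h incubation. Screened in duplicate at 25 µM; hits then run in concentration-response up to 50 µM; loss of binding fitted versus DMSO.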
# [16] = molecular target: guinea pig Bradykinin Receptor B2 (BK2), BDKRB2 (gene 100135486) (UniProt O70526); test: NVS_GPCR_gBK2: NovaScreen (NVS) G Protein-Coupled Receptor Assay for guinea pig Bradykinin Receptor B2 (BK2) (AID 2283292)
# Chain of guinea pig Bradykinin Receptor B2 (BK2), BDKRB2 (gene 100135486) (O70526 whole entry, looked up): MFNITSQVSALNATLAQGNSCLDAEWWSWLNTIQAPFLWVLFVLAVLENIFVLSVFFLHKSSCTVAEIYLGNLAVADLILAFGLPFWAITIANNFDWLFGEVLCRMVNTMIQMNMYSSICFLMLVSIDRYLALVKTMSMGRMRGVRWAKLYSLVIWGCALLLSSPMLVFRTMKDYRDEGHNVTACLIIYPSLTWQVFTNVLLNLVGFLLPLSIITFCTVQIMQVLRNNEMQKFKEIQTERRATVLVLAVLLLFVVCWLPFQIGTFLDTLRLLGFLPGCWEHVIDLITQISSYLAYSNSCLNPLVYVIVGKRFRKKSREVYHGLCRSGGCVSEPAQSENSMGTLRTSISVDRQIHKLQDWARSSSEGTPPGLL
# How it was run: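 Radioligand displacement on guinea pig ileum membranes for 1 h, read by filter-based scintillation counting; loss of signal relative to DMSO. Compounds were screened in duplicate at 25 uM, and those passing the threshold were retested in concentration-response up to 50 uM.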
# [17] = molecular target: rat Adrenergic Receptor, Alpha 2 (Adra2), Non-selective Binding, Adra2a (gene 25083) (UniProt P22909); test: NVS_GPCR_rAdra2_NonSelective: NovaScreen (NVS) G Protein-Coupled Receptor Assay for rat Adrenergic Receptor, Alpha 2 (Adra2), Non-selective Binding (AID 2283299)
# How it was run: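 Rat cortical membranes, radioligand competitive displacement read by filter-based scintillation counting 1.25 hours after dosing. Primary screen in duplicate at 25 uM; actives followed up in concentration series.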
# [18] = test system: guinea pig Atrionatriuretic Peptide Receptor A (ANPA), gene 100135578; test: NVS_GPCR_gANPA: NovaScreen (NVS) G Protein-Coupled Receptor Assay for guinea pig Atrionatriuretic Peptide Receptor A (ANPA) (AID 2283291)
# How it was run: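 Radioligand binding to guinea pig cerebellar membranes was measured after 1 h by filter-based scintillation counting. Chemicals were tested in duplicate at 25 uM, with hits run in concentration-response to a maximum of 50 uM. Binding loss was fitted against DMSO.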
# [19] = test system: rat Adrenergic, Alpha 1B Receptor (Adra1B), gene 24173; test: NVS_GPCR_rAdra1B: NovaScreen (NVS) G Protein-Coupled Receptor Assay for rat Adrenergic, Alpha 1B Receptor (Adra1B) (AID 2283297)
# How it was run: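 Rat liver membranes, radioligand displacement with filter-based scintillation detection, 1 h incubation. Primary screen in duplicate at 25 uM; actives retested in concentration series; activity relative to DMSO.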
smiles,measurement,setting,value
CCc1ccc(C(=O)NN(C(=O)c2cc(C)cc(C)c2)C(C)(C)C)cc1,outcome,[1],inactive
CC[C@H](C)[C@H]1O[C@]2(C=C[C@@H]1C)C[C@@H]1C[C@@H](C/C=C(\C)[C@@H](O[C@H]3C[C@H](OC)[C@@H](O[C@H]4C[C@H](OC)[C@@H](O)[C@H](C)O4)[C@H](C)O3)[C@@H](C)/C=C/C=C3\CO[C@@H]4[C@H](O)C(C)=C[C@@H](C(=O)O1)[C@]34O)O2 (tested in a mixture with another compound),AC50,[2],9.27 µM (active)
same,AC50,[1],12.4 µM (active)
same,AC50,[3],16.4 µM (active)
same,AC50,[4],9.49 µM (active)
same,outcome,[5],inactive
O=C1c2ccccc2C(=O)N1SC(Cl)(Cl)Cl,AC50,[2],6.04 µM (active)
CC(C)(C)C(O)/C(=C\c1ccc(Cl)cc1Cl)n1cncn1 (stereo unspecified),outcome,[2],inactive
N#Cc1c(Cl)c(Cl)c(Cl)c(C#N)c1Cl,outcome,[6],inactive
same,outcome,[4],inactive
CNC(=O)/C=C(\C)OP(=O)(OC)OC,outcome,[7],inactive
Oc1cc(Cl)ccc1Oc1ccc(Cl)cc1Cl,AC50,[2],19.9 µM (active) and 7.86 µM (active) and 15.6 µM (active)
same,outcome,[2],inactive
same,AC50,[5],18.7 µM (active)
Oc1ccc(Cl)cc1Cc1ccccc1,AC50,[2],16.5 µM (active) [middle of 6 runs]
same,outcome,[2],inactive
same,AC50,[1],19.8 µM (active) [middle of 4 runs]
same,AC50,[6],17.2 µM (active) [middle of 6 runs]
same,outcome,[8],inactive
same,outcome,[9],inactive
same,outcome,[10],inactive
same,AC50,[5],25.2 µM (active)
O=[N+]([O-])/N=C1\NCCN1Cc1ccc(Cl)nc1,AC50,[11],8.29 µM (active)
O=C(Nc1ccccc1)Nc1cnns1,AC50,[6],6.99 µM (active)
same,outcome,[12],inactive
same,outcome,[13],inactive
same,outcome,[14],inactive
same,outcome,Adra2b (gene 24174),inactive
same,outcome,[10],inactive
same,outcome,[15],inactive
O=[N+]([O-])c1c(Cl)c(Cl)c(Cl)c(Cl)c1Cl,outcome,[13],inactive
COC(=O)c1ccccc1S(=O)(=O)NC(=O)N(C)c1nc(C)nc(OC)n1,outcome,[16],inactive
CCOCN(C(=O)CCl)c1c(C)cccc1CC,outcome,[15],inactive
CCC(C)(C)C(=O)OC1=C(c2ccc(Cl)cc2Cl)C(=O)OC12CCCCC2,outcome,[16],inactive
same,outcome,[1],inactive
same,outcome,[11],inactive
C#CCN1C(=O)COc2cc(F)c(N3C(=O)C4=C(CCCC4)C3=O)cc21,outcome,[16],inactive
same,outcome,[8],inactive
CCCN(CCOc1c(Cl)cc(Cl)cc1Cl)C(=O)n1ccnc1,AC50,[2],10.5 µM (active)
same,AC50,[1],6.71 µM (active)
same,AC50,[17],1.85 µM (active)
same,AC50,Adra2b (gene 24174),3.65 µM (active)
same,outcome,[10],inactive
CC(C)N(C(=O)COc1nnc(C(F)(F)F)s1)c1ccc(F)cc1,outcome,[4],inactive
O=S(=O)(O)C(F)(F)C(F)(F)C(F)(F)C(F)(F)C(F)(F)C(F)(F)C(F)(F)C(F)(F)F,outcome,[18],inactive
same,outcome,[19],inactive
same,outcome,[5],inactive
CC(C)(C)C(O)C(Oc1ccc(Cl)cc1)n1cncn1 (stereo unspecified),outcome,[1],inactive
same,outcome,[19],inactive
same,AC50,[10],38.2 µM (active)
same,outcome,[10],inactive
